Reference: ChEMBL document CHEMBL3988442, “University of Dundee, Small-Polar-MMV Screening Library” (2021)
For some of these results: Entries with a potency or affinity are not part of this list.

Columns and labels:
Parameters in all cases: scale not given: direction of the effect not stated beside the values
[1] = biological target: Protein translocase subunit SecA (Escherichia coli (strain K12)) (UniProt P10408); experiment: Assay to Identify E. coli SecA ATPase Inhibitors; type: functional; conditions: 30 µM
Protein translocase subunit SecA (Escherichia coli (strain K12)), sequence (P10408 whole entry): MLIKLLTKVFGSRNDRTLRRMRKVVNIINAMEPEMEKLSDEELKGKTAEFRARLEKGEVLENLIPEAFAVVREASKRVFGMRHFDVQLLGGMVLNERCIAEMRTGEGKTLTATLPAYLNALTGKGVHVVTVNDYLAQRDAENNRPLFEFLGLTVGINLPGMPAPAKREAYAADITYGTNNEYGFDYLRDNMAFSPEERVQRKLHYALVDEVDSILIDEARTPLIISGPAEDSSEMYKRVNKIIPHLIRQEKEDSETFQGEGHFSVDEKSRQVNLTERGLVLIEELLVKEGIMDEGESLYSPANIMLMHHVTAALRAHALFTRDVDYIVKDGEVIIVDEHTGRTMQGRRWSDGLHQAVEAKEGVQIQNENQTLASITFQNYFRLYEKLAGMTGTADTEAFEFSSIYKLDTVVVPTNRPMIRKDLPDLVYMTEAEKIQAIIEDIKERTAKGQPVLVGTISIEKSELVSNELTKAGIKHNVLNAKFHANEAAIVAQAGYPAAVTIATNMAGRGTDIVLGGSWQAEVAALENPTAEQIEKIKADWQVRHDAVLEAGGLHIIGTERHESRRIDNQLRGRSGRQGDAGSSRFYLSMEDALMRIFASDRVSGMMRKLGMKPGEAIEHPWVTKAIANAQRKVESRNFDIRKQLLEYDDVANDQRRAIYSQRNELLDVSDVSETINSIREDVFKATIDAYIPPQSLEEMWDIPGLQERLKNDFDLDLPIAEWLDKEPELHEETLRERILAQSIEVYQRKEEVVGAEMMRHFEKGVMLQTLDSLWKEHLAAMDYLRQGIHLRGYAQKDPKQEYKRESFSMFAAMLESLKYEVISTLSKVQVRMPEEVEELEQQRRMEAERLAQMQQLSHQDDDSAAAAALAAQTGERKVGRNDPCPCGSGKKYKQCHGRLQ

[2] = biological target: T1, Ubiquitin-activating enzyme e1, putative (Leishmania donovani (strain BPK282A1)) (UniProt E9BSI1); experiment: Leishmania donovani Ubiquitin Activating Enzyme (LdE1); type: functional; conditions: 30 µM
T1 sequence (whole entry): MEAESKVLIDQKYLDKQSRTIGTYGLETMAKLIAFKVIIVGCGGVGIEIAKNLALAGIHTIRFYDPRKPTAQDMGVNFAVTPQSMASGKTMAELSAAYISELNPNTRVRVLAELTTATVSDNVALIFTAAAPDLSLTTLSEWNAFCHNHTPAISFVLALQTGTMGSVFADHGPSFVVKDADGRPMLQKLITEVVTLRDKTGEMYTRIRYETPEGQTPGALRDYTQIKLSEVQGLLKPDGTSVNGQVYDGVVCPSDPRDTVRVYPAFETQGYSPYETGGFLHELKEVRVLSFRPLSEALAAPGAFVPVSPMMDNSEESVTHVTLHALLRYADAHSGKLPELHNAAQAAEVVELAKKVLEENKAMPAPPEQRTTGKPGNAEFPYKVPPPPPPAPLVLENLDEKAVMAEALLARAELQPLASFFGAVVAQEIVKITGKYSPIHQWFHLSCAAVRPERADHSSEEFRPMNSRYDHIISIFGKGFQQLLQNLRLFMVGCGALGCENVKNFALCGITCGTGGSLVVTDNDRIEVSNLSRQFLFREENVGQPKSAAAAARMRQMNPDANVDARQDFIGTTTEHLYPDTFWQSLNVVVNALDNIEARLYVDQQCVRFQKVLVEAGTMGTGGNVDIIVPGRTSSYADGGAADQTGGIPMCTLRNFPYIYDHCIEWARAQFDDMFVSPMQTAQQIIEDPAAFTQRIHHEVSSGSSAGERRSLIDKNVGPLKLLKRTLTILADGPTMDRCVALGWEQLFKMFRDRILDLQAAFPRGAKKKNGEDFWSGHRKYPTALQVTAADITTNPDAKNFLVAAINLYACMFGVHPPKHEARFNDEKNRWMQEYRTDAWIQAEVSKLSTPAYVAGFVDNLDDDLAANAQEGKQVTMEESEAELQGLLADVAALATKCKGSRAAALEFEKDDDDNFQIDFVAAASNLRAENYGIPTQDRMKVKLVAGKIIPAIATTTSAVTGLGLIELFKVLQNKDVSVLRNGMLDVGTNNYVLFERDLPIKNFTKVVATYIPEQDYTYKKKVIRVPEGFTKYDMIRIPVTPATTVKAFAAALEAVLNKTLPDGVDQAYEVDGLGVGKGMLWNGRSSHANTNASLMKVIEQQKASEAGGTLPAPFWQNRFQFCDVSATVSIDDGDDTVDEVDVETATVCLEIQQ

[3] = biological target: AMP-activated protein kinase, AMPK (Homo sapiens) (UniProt P54646+O43741+P54619+Q9UGJ0+Q9Y478+Q13131+Q9UGI9); experiment: AMP-dependent Kinase enzyme assay. An in vitro enzyme assay that detects ADP turnover that is directly proportional to AMPK activity. This uses naive AMPK that is activated during the assay with MK-8722; type: functional; conditions: 30 µM
[4] = biological target: Sialic acid-binding Ig-like lectin 9 (Homo sapiens) (UniProt Q9Y336); experiment: Hs-Siglec9 ALPHAscreen SOP 20170721; conditions: 10 µM
Sialic acid-binding Ig-like lectin 9 (Homo sapiens), sequence (Q9Y336 whole entry): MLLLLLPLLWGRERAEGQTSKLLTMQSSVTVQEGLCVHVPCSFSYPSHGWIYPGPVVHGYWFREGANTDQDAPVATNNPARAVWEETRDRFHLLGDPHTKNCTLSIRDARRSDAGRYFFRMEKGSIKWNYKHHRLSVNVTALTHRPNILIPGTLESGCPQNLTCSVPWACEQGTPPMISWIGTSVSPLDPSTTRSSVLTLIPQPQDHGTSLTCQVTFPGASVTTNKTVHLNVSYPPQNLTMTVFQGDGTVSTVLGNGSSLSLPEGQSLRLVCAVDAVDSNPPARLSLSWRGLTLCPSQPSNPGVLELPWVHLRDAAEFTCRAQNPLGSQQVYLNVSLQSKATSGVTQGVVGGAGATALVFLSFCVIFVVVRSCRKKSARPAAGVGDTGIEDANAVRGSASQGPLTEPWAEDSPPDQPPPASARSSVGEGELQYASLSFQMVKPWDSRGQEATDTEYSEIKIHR

Trypanosoma cruzi = experiment: Trypanosoma cruzi phosphomannomutase and mannose-1-phosphate guanylyltransferase assay; type: functional; conditions: 10 µM
[5] = biological target: T2, Arginase-2, mitochondrial (Homo sapiens) (UniProt P78540); experiment: in vitro enzyme assay to detect the production of urea directly proportional to the activity of Arginase II; type: functional; conditions: 33.3 µM; note: in the data most compounds retested in dose-response had high values
T2 sequence (whole entry): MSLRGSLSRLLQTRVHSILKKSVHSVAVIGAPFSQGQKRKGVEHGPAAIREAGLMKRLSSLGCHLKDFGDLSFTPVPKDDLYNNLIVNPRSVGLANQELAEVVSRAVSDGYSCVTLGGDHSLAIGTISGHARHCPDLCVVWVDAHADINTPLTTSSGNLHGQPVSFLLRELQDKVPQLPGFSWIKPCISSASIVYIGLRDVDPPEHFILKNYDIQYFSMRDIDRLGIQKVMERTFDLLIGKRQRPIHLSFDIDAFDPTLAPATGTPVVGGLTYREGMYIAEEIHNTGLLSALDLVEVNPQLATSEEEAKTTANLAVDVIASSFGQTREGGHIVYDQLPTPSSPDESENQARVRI

[6] = biological target: T3, Proteasome subunit beta (Trypanosoma cruzi) (UniProt O96673); experiment: Trypanosoma cruzi proteasome chymotrypsin-like activity (TcProtChymo) assay.; note: in the data most compounds retested in dose-response had high values; type: functional; conditions: 9.37 µM
T3 sequence (whole entry): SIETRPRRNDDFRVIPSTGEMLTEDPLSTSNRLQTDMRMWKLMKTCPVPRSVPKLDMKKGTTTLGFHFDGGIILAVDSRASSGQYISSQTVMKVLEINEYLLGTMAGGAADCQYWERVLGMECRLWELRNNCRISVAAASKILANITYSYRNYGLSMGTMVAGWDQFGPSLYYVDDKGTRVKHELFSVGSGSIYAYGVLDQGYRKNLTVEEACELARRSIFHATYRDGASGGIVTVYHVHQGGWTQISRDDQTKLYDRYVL

Homo sapiens = species: Homo sapiens; experiment: To identify inhibition of the IFN signalling (Jak-Stat) pathway via expression of an eGFP reporter gene under the control of an IFN-stimulated response element (ISRE) containing MxA promoter.; type: functional; conditions: 30 µM
[7] = biological target: T4, Tyrosyl-tRNA synthetase, putative (Trypanosoma cruzi (strain CL Brener)) (UniProt Q4DSP6); experiment: Trypanosoma cruzi tyrosyl tRNA synthetase (TcYRS) _High Tyrosine SOP; type: functional; conditions: 30 µM; note: in the data most compounds retested in dose-response had high values
T4 sequence (whole entry): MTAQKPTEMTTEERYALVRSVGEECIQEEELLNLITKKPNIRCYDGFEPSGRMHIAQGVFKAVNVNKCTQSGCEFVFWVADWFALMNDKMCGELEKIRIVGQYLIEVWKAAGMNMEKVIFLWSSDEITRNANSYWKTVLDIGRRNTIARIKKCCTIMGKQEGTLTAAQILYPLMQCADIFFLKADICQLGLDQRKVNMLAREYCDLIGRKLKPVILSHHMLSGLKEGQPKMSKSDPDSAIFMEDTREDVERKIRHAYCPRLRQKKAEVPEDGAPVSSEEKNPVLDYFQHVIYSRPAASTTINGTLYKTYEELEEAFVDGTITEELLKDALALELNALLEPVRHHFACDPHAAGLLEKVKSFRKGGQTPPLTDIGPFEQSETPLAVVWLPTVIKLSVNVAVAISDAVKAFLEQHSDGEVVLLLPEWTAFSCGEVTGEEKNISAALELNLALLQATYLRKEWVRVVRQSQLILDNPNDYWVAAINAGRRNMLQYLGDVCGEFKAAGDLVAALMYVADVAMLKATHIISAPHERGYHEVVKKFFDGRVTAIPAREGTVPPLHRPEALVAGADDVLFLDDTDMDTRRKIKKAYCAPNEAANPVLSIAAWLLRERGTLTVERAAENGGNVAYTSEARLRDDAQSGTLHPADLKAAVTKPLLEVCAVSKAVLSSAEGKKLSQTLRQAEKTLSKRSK

[8] = biological target: T4, Tyrosyl-tRNA synthetase, putative (Trypanosoma cruzi (strain CL Brener)); experiment: Trypanosoma cruzi tyrosyl tRNA synthetase (TcYRS) SOP; type: functional; conditions: 30 µM
[9] = biological target: Chromo domain-containing protein 1 (Saccharomyces cerevisiae (strain ATCC 204508 / S288c) (Baker's yeast)) (UniProt P32657); experiment: ScCHD-1 Enzyme Inhibition Assay; type: functional; conditions: 30 µM; note: in the data most compounds retested in dose-response had high values
Chromo domain-containing protein 1 (Saccharomyces cerevisiae (strain ATCC 204508 / S288c) (Baker's yeast)), sequence (P32657 whole entry, the tested form may be a part): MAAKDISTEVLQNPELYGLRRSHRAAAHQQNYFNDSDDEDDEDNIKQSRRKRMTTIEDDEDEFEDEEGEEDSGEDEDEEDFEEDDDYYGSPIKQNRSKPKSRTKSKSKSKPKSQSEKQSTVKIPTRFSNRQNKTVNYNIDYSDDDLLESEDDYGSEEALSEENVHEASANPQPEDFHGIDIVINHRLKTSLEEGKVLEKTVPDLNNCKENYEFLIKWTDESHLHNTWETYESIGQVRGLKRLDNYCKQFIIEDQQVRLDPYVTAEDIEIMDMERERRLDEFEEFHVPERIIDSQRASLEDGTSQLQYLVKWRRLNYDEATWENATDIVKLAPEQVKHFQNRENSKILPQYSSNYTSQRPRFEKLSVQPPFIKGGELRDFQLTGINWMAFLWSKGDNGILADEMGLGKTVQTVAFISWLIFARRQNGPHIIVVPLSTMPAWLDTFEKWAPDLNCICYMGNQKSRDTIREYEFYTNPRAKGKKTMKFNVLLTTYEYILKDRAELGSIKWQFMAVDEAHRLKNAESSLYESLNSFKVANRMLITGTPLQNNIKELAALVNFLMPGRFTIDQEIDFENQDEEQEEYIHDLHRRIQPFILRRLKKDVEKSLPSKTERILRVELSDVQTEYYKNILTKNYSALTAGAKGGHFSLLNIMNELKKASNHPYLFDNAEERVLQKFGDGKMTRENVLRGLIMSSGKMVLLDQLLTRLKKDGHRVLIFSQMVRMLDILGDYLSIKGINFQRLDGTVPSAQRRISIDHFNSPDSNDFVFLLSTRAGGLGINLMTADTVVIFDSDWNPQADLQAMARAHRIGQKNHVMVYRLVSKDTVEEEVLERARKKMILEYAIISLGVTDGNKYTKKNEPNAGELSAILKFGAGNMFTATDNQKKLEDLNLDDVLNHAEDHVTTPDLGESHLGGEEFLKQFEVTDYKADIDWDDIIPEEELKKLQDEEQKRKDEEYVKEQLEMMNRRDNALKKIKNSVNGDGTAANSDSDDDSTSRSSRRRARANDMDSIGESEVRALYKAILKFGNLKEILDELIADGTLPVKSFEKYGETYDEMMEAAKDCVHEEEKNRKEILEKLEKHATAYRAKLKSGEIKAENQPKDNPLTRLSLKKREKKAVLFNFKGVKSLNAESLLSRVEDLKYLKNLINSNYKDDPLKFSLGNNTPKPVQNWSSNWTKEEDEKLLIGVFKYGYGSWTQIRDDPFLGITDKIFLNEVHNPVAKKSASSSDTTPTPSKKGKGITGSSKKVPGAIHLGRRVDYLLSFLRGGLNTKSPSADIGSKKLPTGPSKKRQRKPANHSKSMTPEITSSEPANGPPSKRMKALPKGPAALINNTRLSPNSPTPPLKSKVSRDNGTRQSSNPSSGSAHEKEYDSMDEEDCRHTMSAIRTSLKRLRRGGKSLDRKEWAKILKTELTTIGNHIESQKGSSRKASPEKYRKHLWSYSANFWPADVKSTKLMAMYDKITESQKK

SMILES	Percent Effect [1] [%]	Percent Effect [2] [%]	Percent Effect [3] [%]	Percent Effect [4] [%]	Percent Effect (Trypanosoma cruzi) [%]	Percent Effect [5] [%]	Percent Effect [6] [%]	Percent Effect (Homo sapiens) [%]	Percent Effect [7] [%]	Percent Effect [8] [%]	Percent Effect [9] [%]
CCn1cc(CN2CCCN(C(=O)c3ccn(C)c(=O)c3)CC2)cn1	-0.55	20.8	-9.71	-17.4	4.02	-0.632	10.9	11.6	10.5	23.5	-18.6
CSCCC(CO)NC(=O)c1sc(-c2ccccc2Cl)nc1C (stereo not given)	-3.21	4	7.64	6.5	-5.89	-6.16	11.3	6.86	1.06	7.69	-4
CSc1cc2c(cc1NC(=O)NCC(C)(C)C(N)=O)OCCO2	-3.46	0	0.42	-2.41	-3.91	-28.8	12.8	-6.09	-27.7	6.1	0.589
CN(C)[C@@H]1CCN(c2ncccn2)[C@H]1Cc1ccccc1	-5.52	5.2	0.378	3.63	2.06	-1.38	8.65	-3.26	2.15	6.17	1.34
O=C(CCc1nc2cccnc2[nH]1)NCc1ccc2c(c1)OCO2	-3.15	12	2.23	0.158	0	-10.4	14.1	-11.6	9.52	17.9	-10
CCN1CCN(C2CCN(Cc3noc(C)n3)CC2)C1=O	-5.08	25.3	-3.66	-5.18	1.98	0.38	5.16	-0.161	7.39	21.5	-6.23
CC(CNCc1ccc(Cl)c(Cl)c1)Oc1ccccn1 (stereo not given)	-2.19	12	0.69	-3.31	4.91	-7.22	20.5	26.5	6.35	10.3	-11.8
Cc1nn2c(N3CCC(O)C3)cc(-c3ccccc3)nc2c1C (stereo not given)	-2.08	16.4	-7.6	7.31	2.58	-1.6	12.6	-0.188	7.29	-82.7	-3.57
CC(NC(=O)C1=NN(C)C(=O)CC1)c1ccc(F)cc1F (stereo not given)	-1.15	16.4	16.9	10.9	4.11	-4.09	20.4	14.5	5.38	15	-6.12
CSc1ccccc1CN1CCn2nc(CNC(C)=O)cc2C1	0.00499	11	1.85	8.13	2.35	18.2	18.6	15.7	6.45	20	-3.35
CCC(CC)NC(=O)Cn1nc(C)nc1-c1ccccc1	-4.52	16.2	-5.72	3.26	-6.32	-1.2	3.6	21.4	6.4	11.1	-8.07
CSCC[C@H](N)C(=O)NCc1cc2n(n1)CCCN(C1CCCCC1)C2	-0.291	12.5	-5.04	5.09	4.37	36.2	13.7	2.41	4.21	12.8	-3.52
O=C(N1CCCC1)N1CCO[C@H]2[C@@H](Oc3ccccn3)CC[C@@H]21	0.00913	2.67	13.9	-0.922	-4.92	4.43	-1.85	12.7	4.25	3.85	1.67
CN(Cc1ccsc1)C(=O)Nc1cccnc1N1CCCC1	-9.81	7.89	-31.4	-9.07	-7.38	0.719	2.62	6.49	-1.48	3.7	-2.06
CCn1cc(Br)c(C(=O)NCc2cccnc2)n1	-2.44	7.79	-1.81	5.82	0.885	-9.65	19.3	3.08	7.53	16.1	-1.44
CCc1nnc2n1CCN(C(=O)Cc1csc(-c3ccco3)n1)C2	-4.35	15.2	-5.8	9.4	-1.04	3.8	8.76	13.3	4.43	11.4	-4.32
Cc1cccc(OCCNC(=O)CN2CCCC2Cn2cccn2)c1 (stereo not given)	-2.54	-5.26	-4.16	6.34	4.95	-4.32	-0.931	-9.42	5.42	11.1	-3.56
COc1ncccc1NC(=O)NCC(O)c1ccc(F)cc1F (stereo not given)	-1.59	-6.33	2.46	1.59	-3.79	5.38	20.6	15.3	2.08	5.06	-13.8
O=C1CCC(C(=O)NCc2nncn2-c2ccccc2)CN1 (stereo not given)	-6.76	10.8	-10.2	20.8	3.68	-7.21	1.8	7.93	2.46	23.5	-12.7
Cc1cnc(CN(C)C2CCN(CC(=O)N(C)c3nccs3)C2)o1 (stereo not given)	2.75	17.7	3.25	-2.38	-8.4	0.76	13.2	40.8	1.48	-3.8	-6.37
